In ChEMBL document CHEMBL4513216, “Probing the Open Global Health Chemical Diversity Library for Multistage-Active Starting Points for Next-Generation Antimalarials” (ACS Infect Dis, 2020):
The campaign covered roughly 68,000 compounds. About 2,700 (4%) showed an effect of 50% or more. This is one part of a sample in which strong results are shown more often than they occur.

test system: Plasmodium berghei; assay: Screen against P. berghei liver stage (PbLuc), transformed with Luciferase, at 2uM; assay type: functional, HepG2; conditions: tested at 2 uM

SMILES	INHIBITION [%]
Cc1nnc([C@]23COC[C@H]2CN(Cc2nccs2)C3)o1	51.36
CNC(=O)N1CCc2cc(C(=O)NCC3CC3)c(NC(C)C)nc2CC1	11.9
Cc1ccc(CN2CCC3(CC2)CCN(Cc2ccoc2)CC3)cc1	14.93
CC(C)CCN(C(=O)c1cc2c([nH]c1=O)CCCC2=O)C1CC1	0.12
CCOC(=O)N1CC2(CCNCC2)c2cc(Cl)ccc21	-12.43
CCOc1ncccc1CNC(=O)c1cc(C)on1	22.75
CN1CCN(C(=O)C[C@@H]2COC[C@H]3CN(c4ccncn4)C[C@@H]23)CC1	-69.07
COCCC1(CNC(=O)NCC2CCC2)CCC1	29.43
CNc1cc(C2CN(Cc3scnc3C)CCO2)nc(C)n1 (stereo unspecified)	-1.07
Cc1ccc(CN2CCc3onc(C(=O)Nc4cccnc4)c3C2)o1	34.37
Cc1nccn1CC1CCN(C(=O)c2ccccc2)CC1	-78.75
CC(C)=CCN1C[C@@H]2CC[C@H]1CN(Cc1coc(C)n1)C2	-60.75
Cc1cccc(CN2CCC3(CCCN(C(=O)N4CCCC4)C3)C2=O)n1 (stereo unspecified)	-9.14
O=C(CCNc1ncccn1)NCc1csc(Br)c1	33.47
O=C([C@H]1CN(Cc2ccccc2F)C[C@H]2OCC[C@@H]12)N1CCCO1	13.61
COc1ccc(C)cc1CC(=O)Nc1cc(C)n[nH]1	-19.45
O=C1NC2(CCN(C(=O)c3ccccc3)CC2)CC1c1cccnc1 (stereo unspecified)	-51.9
O=C1N(Cc2ccccn2)C[C@H]2CN(C3CCOCC3)CCN12	-8.59
Cc1cncc(C(=O)N2C[C@@H](C(=O)O)[C@H](C(C)C)C2)c1	44.23
CCc1ccsc1C(=O)N1CCN(CC(O)CC)CC1 (stereo unspecified)	56.67
Cc1cc(CN2CCC(CNC(=O)c3ccc(C#N)cc3)C2)[nH]n1 (stereo unspecified)	39.57
O=C(NCc1ccccn1)[C@]12COC[C@H]1CN(Cc1ccsc1)C2	42.62
COCCn1cc(NC(=O)NCC(C)N2CCOCC2)cn1 (stereo unspecified)	20.77
Cc1cnc2n(c1=O)CC(C(=O)Nc1ccccc1Cl)CS2 (stereo unspecified)	-51.94
Cc1ncc(CNC(=O)CCc2ccccc2F)c(C2CCCN2C)n1 (stereo unspecified)	4.66
Cc1ccc(N(C)Cc2nnnn2C2CC2)c(C)c1	-11.28

SMILES	INHIBITION [%]
Cc1nccn1C1CCCN(C(=O)c2ccc3nnc(C)n3c2)C1 (stereo unspecified)	6.12
CSc1nccc(N2CCC3(CCCN(CCc4ccccc4)C3)C2)n1 (stereo unspecified)	-31.44
COc1ccc(CN2CCc3nc(C4CCCCN4C)ncc3C2)cc1 (stereo unspecified)	-8.87
CCc1nc2ccccc2n1C(CC)C(=O)N(C)Cc1noc(C)n1 (stereo unspecified)	-0.85
O=C(NCCc1nnc2n1CCC2)NCC1(c2ccc(F)cc2)CC1	81.42
Cc1nc(N2CCCC2)nc2c1CN(C(=O)NC(C)C)CC2	60.05
CSCc1noc(CN2CC(Cc3ccccc3)CC2=O)n1 (stereo unspecified)	6.75
Cc1noc(C(C)N2CCN(Cc3nnc(C4CC4)o3)CC2)n1 (stereo unspecified)	-4.99
COC(=O)CN1CCC(C(=O)c2cc(F)ccc2F)CC1	35.23
Nc1ccc(C(=O)N2CCC(Oc3cccc(C(F)(F)F)c3)CC2)cn1	17.2
O=C(c1cccc2ncccc12)N1CCCC(n2ccnc2)C1 (stereo unspecified)	43.85
CC(C)(C)n1nc(C(=O)NC2CCN(CC(N)=O)CC2)cc1C1CC1	52.74
CN(C)S(=O)(=O)N1CCO[C@H]2[C@H](Oc3cccnc3)CC[C@@H]21	-16.75
c1cnc(N2CCO[C@H]3CN(CC4CCC4)C[C@H]32)cn1	15.88
CN1CCCC2(CC1)CCN(C(=O)CCc1ccccc1F)CC2	50.59
Cc1nc(-c2cnn(C)c2)sc1C(=O)NCc1cccc(CN(C)C)c1	-6.4
Cc1nc2ccc(-n3ncnc3[C@@H]3CCCN3S(C)(=O)=O)cc2s1	-35.1
CNC(=O)c1csc(-c2ccoc2)n1	52.3
Cn1cc(CN2CCC3(CC2)CN(c2cccnc2)C(=O)CO3)cn1	-56.25
CCc1nnc2n1CCN(C(=O)C(C)COCc1ccccc1)C2 (stereo unspecified)	-32.2
Cc1cc(-c2cnc(C)nc2CN(C)C(=O)c2cc(C3CC3)on2)on1	51.57
C[C@H](c1ccc(Cl)cc1)n1c(C2CC2)n[nH]c1=O	62.51
CCCS(=O)(=O)N1CC(=O)N(Cc2cccc(OC)c2OC)CC(O)C1 (stereo unspecified)	-13.32
Cc1csc2c(=O)n3c(nc12)CCN(C(=O)c1ccnn1C)CC3	19.07
Cc1cc(N(C)C)nc(N2CCN(Cc3nccn3C)CC2)n1	50.61
